In PubChem BioAssay AID1159580 (chemical genetic matrix, 2015):
Several values for one entry are separate records, joined by “and”; a condition that tells them apart may be missing. Identical values can stand only once. The campaign covered roughly 5,500 compounds. About 2,000 (36%) were called active. Roughly 18% stayed inconclusive and do not appear here. Cut-off read from the data, not from the text of the source: active = normalized growth mostly below about 0.91 (no sharp cut-off); inconclusive = no clear call, values can overlap the other calls; inactive = mostly above about 0.92. The list shows a part of the results.

Assay: chemical genetic growth profiling, strain panel (AID 1159580);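 note: tested at 20 µM; growth read once vehicle control cultures reached saturation at 30 °C; 1 = growth at the plate median or of vehicle wells; lower values mean less growth of the strain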
Conditions: S. cerevisiae deletion strains, growth OD

Measured: normalized growth

CC(C)=CCC/C(C)=C/CO
inactive: locus YAL013W, strain DEP1, active compounds read low 1.01 | locus YAL021C, strain ccr4, active compounds read low 1.02 | locus YAL026C, strain drs2, active compounds read low 0.98 | locus YAL030W, strain snc1, active compounds read low 0.995 | locus YBL061C, strain skt5, active compounds read low 0.986 | locus YBR009C, strain hhf1, active compounds read low 1.01 | locus YBR021W, strain FUR4, active compounds read low 1 | locus YBR023C, strain chs3, active compounds read low 1 | locus YBR171W, strain sec66, active compounds read low 0.973 | locus YBR229C, strain ROT2, active compounds read low 1.02 | locus YBR231C, strain swc5, active compounds read low 1.02 | locus YBR279W, strain paf1, active compounds read low 1.01 | locus YCL011C, strain gbp2, active compounds read low 0.972 | locus YCL016C, strain dcc1, active compounds read low 1.02 | locus YCL029C, strain bik1, active compounds read low 0.988 | locus YCL069W, strain vba3, active compounds read low 0.986 | locus YCR088W, strain abp1, active compounds read low 0.976 | locus YDL005C, strain med2, active compounds read low 0.979 | locus YDL035C, strain GPR1, active compounds read low 1.01 | locus YDL040C, strain nat1, active compounds read low 0.977 | locus YDL074C, strain BRE1, active compounds read low 0.994 | locus YDL101C, strain DUN1, active compounds read low 1.01 | locus YDL134C, strain PPH21, active compounds read low 1.02 | locus YDL185W, strain tfp1, active compounds read low 0.985 | locus YDL192W, strain arf1, active compounds read low 1 | locus YDR001C, strain nth1, active compounds read low 0.992 | locus YDR069C, strain doa4, active compounds read low 0.984 | locus YDR101C, strain arx1, active compounds read low 0.978 | locus YDR137W, strain rgp1, active compounds read low 0.982 | locus YDR150W, strain NUM1, active compounds read low 1.01 | locus YDR159W, strain sac3, active compounds read low 0.937 | locus YDR162C, strain NBP2, active compounds read low 1.01 | locus YDR195W, strain ref2 0.968 | locus YDR297W, strain sur2, active compounds read low 0.987 | locus YDR318W, strain mcm21, active compounds read low 0.995 | locus YDR334W, strain swr1, active compounds read low 0.99 | locus YDR335W, strain msn5, active compounds read low 0.987 | locus YDR388W, active compounds read low 0.987 | locus YDR392W, strain spt3, active compounds read low 0.929 | locus YDR502C, strain sam2, active compounds read low 0.989 | locus YEL003W, strain gim4, active compounds read low 0.986 | locus YEL037C, strain rad23, active compounds read low 0.978 | locus YEL061C, strain CIN8 (second series), active compounds read low 0.975 | locus YEL061C, strain CIN8, active compounds read low 1.01 | locus YER015W, strain faa2, active compounds read low 0.982 | locus YER016W, strain bim1, active compounds read low 0.98 | locus YER110C, active compounds read low 0.985 | locus YER111C, strain swi4, active compounds read low 0.988 | locus YER155C, strain BEM2 (second series), active compounds read low 1.02 | locus YER155C, strain BEM2, active compounds read low 1.01 | locus YER167W, strain BCK2, active compounds read low 1.01 | locus YFR010W, strain ubp6, active compounds read low 0.978 | locus YGL078C, strain dbp3, active compounds read low 0.984 | locus YGL086W, strain mad1, active compounds read low 0.992 | locus YGL167C, strain pmr1, active compounds read low 0.986 | locus YGL173C, strain kem1, active compounds read low 0.958 | locus YGL227W, strain vid30, active compounds read low 0.981 | locus YGL240W, strain doc1, active compounds read low 0.967 | locus YGL248W, strain PDE1, active compounds read low 1.03 | locus YGL253W, strain hxk2, active compounds read low 0.961 | locus YGR078C, strain PAC10, active compounds read low 1 | locus YGR135W, strain pre9, active compounds read low 0.988 | locus YGR229C, strain SMI1, active compounds read low 0.998 | locus YGR252W, strain gcn5, active compounds read low 1.03 | locus YHR013C, strain ard1, active compounds read low 1 | locus YHR027C, strain rpn1, active compounds read low 0.977 | locus YHR030C, strain SLT2, active compounds read low 1.01 | locus YHR079C, strain IRE1 (second series), active compounds read low 0.993 | locus YHR079C, strain IRE1, active compounds read low 0.994 | locus YHR094C, strain hxt1, active compounds read low 0.995 | locus YHR129C, strain ARP1, active compounds read low 1.01 | locus YHR142W, strain chs7, active compounds read low 0.998 | locus YHR200W, strain rpn10, active compounds read low 1 | locus YIL066C, strain RNR3, active compounds read low 1.01 | locus YIL073C, strain SPO22, active compounds read low 0.989 | locus YIL125W, strain kgd1, active compounds read low 1 | locus YIR030C, strain dcg1, active compounds read low 0.993 | locus YJL092W, strain hpr5, active compounds read low 0.985 | locus YJL095W, strain BCK1 (second series), active compounds read low 0.982 | locus YJL095W, strain BCK1, active compounds read low 1 and 0.989 | locus YJL115W, strain asf1, active compounds read low 0.993 | locus YJL129C, strain trk1, active compounds read low 0.981 | locus YJL134W, strain LCB3, active compounds read low 1.01 | locus YJL154C, strain vps35, active compounds read low 0.988 | locus YJL164C, strain tpk1, active compounds read low 1.02 | locus YJL166W, strain qcr8, active compounds read low 1.01 | locus YJL168C, strain set2, active compounds read low 0.992 | locus YJL187C, strain SWE1 (second series), active compounds read low 1.01 | locus YJL187C, strain SWE1, active compounds read low 0.993 | locus YJR043C, strain POL32, active compounds read low 0.986 | locus YJR066W, strain TOR1, active compounds read low 0.994
